Source: PubChem BioAssay (National Center for Advancing Translational Sciences (NCATS))
PI5P4K alpha inh = PI5P4K alpha (human) kinase inhibition | PI5P4Kalpha enzyme, ADP-Glo luminescence, 60 min; stronger effect = lower value | max response, % | 1.2% of 330,000 active | AID 652105; active means max response of -50% or lower; inconclusive means between -30% and -50%; inactive means -30% or higher; further: value at the top dose of about 77 µM; on the % scale 0 is the no-effect control and ±100 the full control effect
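Luminescence from ADP-Glo served as readout of PI5P4Kalpha activity in a qHTS format. Reaction: enzyme, substrate, compound, ATP at 5 microM final, 60 min at RT.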
G9a block = blocks human histone lysine methyltransferase G9a; Q96KQ7; G9a H3K9 monomethylation, AlphaScreen, 2 h; Potency, µM (top dose mostly 102 µM), inactives show top-dose activity, negative = inhibition, most hits filed as inhibitors; 8.8% of 350,000 active; AID 504332; further: potency means the concentration at half of the fitted maximal effect; on the % scale 0 is the no-effect control and ±100 the full control effect; nearly all actives have a fitted effect of over 75% in size
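Compounds were preincubated with 20 nM G9a for 15 min, after which biotinylated H3K9 peptide (500 nM) and SAM (20 uM) started a 2 h room-temperature reaction. Monomethylated product was quantified by antibody-based AlphaScreen chemiluminescence.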
BAZ2B block = BAZ2B (human) inhibition | Q9UIF8 | AlphaScreen BAZ2B-H3K14Ac peptide displacement | Potency, µM (doses to about 114 µM), inactives show top-dose activity change, negative = inhibition, most hits filed as inhibitors | 4.4% of 360,000 active; further: potency means the concentration at half of the fitted maximal effect; on the % scale 0 is the no-effect control and ±100 the full control effect; nearly all actives have a fitted effect of over 60% in size
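Complex of BAZ2B and biotin-H3K14Ac (50 nM apiece) forms over 30 min at RT, then faces library compounds up to 110 uM for another 30 min; AlphaScreen beads added, 20 min dark incubation, luminescence read.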
HP1b chromo inh = blocks HP1-beta chromodomain binding to methylated histone tails; P83916; AlphaScreen HP1-beta / biotin-H3K9me3 peptide binding; Potency, µM (titrated, usually from 114 µM), for inactives: at the highest dose activity change, negative = inhibition, most hits filed as inhibitors; 0.56% of 390,000 active; further: potency means the concentration at half of the fitted maximal effect; nearly all actives have a fitted effect of over 70% in size
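AlphaScreen: HP1-beta (50 nM) preformed 30 min with biotin-H3(1-18)K9me3 peptide (50 nM) in PBS pH 7.4, 0.01% Tween-20. Compound added for 30 min at RT, then streptavidin donor/nickel chelate acceptor beads (10 ug/mL) for 30 min.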
JMJD2A Tudor inh = JMJD2A Tudor domain (human) inhibition. O75164. AlphaScreen JMJD2A-Tudor / H3K4me3 peptide binding. Potency, µM (highest dose often 114 µM), inactives show at the top dose activity change, negative = inhibition, most hits filed as inhibitors. 4.4% of 390,000 active. AID 504339; further: potency means the concentration at half of the fitted maximal effect; on the % scale 0 is the no-effect control and ±100 the full control effect; nearly all actives have a fitted effect of over 50% in size
Target sequence (O75164 whole entry, looked up, the tested form may be a part): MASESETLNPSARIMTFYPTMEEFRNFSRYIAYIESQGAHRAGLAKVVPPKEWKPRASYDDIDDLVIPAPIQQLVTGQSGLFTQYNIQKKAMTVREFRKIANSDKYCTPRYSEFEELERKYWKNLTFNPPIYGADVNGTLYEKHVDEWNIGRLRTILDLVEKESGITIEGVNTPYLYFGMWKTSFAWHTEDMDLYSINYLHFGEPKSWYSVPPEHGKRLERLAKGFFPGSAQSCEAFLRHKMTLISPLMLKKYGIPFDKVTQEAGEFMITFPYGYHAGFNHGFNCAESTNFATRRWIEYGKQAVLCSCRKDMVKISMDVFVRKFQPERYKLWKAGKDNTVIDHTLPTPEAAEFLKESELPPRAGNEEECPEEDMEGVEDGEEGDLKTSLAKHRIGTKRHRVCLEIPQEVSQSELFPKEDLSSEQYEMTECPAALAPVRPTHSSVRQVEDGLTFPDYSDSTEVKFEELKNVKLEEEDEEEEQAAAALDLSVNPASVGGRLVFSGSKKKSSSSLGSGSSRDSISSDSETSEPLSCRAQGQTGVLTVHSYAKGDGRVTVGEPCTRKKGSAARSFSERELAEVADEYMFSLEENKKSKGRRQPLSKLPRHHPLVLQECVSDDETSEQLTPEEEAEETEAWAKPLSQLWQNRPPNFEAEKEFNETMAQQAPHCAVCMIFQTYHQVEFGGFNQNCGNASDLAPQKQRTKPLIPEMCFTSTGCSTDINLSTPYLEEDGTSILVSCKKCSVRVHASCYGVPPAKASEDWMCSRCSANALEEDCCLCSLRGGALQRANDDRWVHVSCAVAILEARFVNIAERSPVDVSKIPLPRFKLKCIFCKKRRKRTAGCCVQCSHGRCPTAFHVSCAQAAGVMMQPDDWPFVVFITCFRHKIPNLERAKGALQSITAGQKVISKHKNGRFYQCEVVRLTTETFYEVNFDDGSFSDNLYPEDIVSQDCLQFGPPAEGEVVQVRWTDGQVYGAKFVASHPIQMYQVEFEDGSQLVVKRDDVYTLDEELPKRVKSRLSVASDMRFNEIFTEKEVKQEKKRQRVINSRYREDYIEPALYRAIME
L3MBTL1 inh = blocks human L3MBTL1; Q9Y468; AlphaScreen L3MBTL1–H3K9me1 peptide binding; Potency, µM (titrated, usually from 57.1 µM), for inactives: at the top dose activity, negative = inhibition, usual class: inhibitors; 0.66% of 230,000 active; further: potency means the concentration at half of the fitted maximal effect; on the % scale 0 is the no-effect control and ±100 the full control effect; nearly all actives have a fitted effect of over 60% in size
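AlphaScreen proximity signal between nickel-chelate acceptor and streptavidin donor beads (final 10 ug/mL) reports binding of 50 nM L3MBTL1 to 75 nM biotin-H3 K9me1 peptide; complex incubated with compounds 30 min at room temperature; cefsulodin titration as control.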
Numbers without * were called inactive; u = inconclusive; x = not tested or not shown; [ ] = remark or other dose. An excerpt weighted towards active compounds, which were near 11% of everything screened. Unless noted, the call rests on the fitted dose curve; in most records, active means well fitted inhibition curve with a large enough effect; inconclusive means small, poorly fitted or top-dose-only effect; inactive means no such curve, though single readings can be large or run the other way.

SMILES	PI5P4K alpha inh	G9a block	BAZ2B block	HP1b chromo inh	JMJD2A Tudor inh	L3MBTL1 inh
O=C(CN1C(=O)C2CC=CCC2C1=O)Nc1ccc(Br)cc1 (stereo not given)	3	0%	0%	20%	-13%	x
CN1C(=O)/C(=C/C=C2\SCCN2C)N(C)C1=S	-24	40µM*	-35%	u	-22%	x
Cc1c(C(=O)c2ccc(F)cc2)c2ccccn2c1CCc1ccccn1	3	45µM*	-39%	8%	-30%	-13%
CC(C)Oc1ccc(CNCC2(O)CCOC(C)(C)C2)cc1 (stereo not given)	-2	8.9µM*	u	u	2.2µM*	15%
COc1ccc(CNC(=O)Cc2c(C)c3c(cc(C)c4c(C)c(C)oc43)oc2=O)cc1OC	x	8%[59 µM]	-12%	23%	-13%	x
COc1ccc(OC)c(C(=O)NC2CC(C)(C)Cc3c2cnn3-c2ccccc2)c1 (stereo not given)	8	-6%	71µM*	23%	-32%	x
CC(C)=Cc1oc2ccc([N+](=O)[O-])cc2c1N1CC(C)OC(C)C1 (stereo not given)	-5	14µM*	63µM*	u	-12%	x
COC(=O)c1c(C)nc(C)c(C(=O)OC)c1-c1ccsc1	0	0%	-12%	33%	-13%	-14%
O=C(NC1CCCCC1)C1c2ccccc2OCC(=O)N1CCc1ccccc1 (stereo not given)	-1	x	x	x	x	x
CCN1CCN(c2ccc(S(=O)(=O)N3CCCCC3)cc2NC(=O)COc2cc(C)ccc2Cl)CC1	-8	10µM*	79µM*	-27%	u	-18%
C=C1C=CS(=O)(=O)N(Cc2ccccc2)C1	x	x	x	45%	-15%	x
O=C(c1cnn2c(C(F)(F)F)cc(-c3ccco3)nc12)N1CCCCCC1	-1	u	4%	39%	11%	-4%
Cc1cc(/C=C(\C#N)C(N)=O)c(C)n1-c1ccc(N2CCOCC2)c([N+](=O)[O-])c1	-7	u	u	u	u	-13%
COc1ccc(N2CCN(C(=O)CCc3c[nH]c4ccccc34)CC2)cc1	5	56µM*	u	-7%	-15%[11.4 µM]	-12%
COc1ccc(C(=O)c2cn(Cc3ccc(F)cc3)c3ccc(C)cc3c2=O)cc1	x	-8%[59 µM]	-26%[57.1 µM]	24%	-12%	x
COc1ccc(C(=O)N=S2CCN(C(=O)c3ccc(Cl)cc3)CC2)cc1	3	25µM*	-23%	75%	-3%	3%
CCN(CC)S(=O)(=O)c1ccc(N=Nc2c(N)[nH]c(=O)[nH]c2=O)cc1	-67*	-6%	-10%	20%	-7%	-6%
O=C(N/N=C/c1cc(Br)c(O)c(Br)c1O)c1ccc2c(c1)OCCO2	-56*	u	45µM*	-3%	40µM*	x
COCc1cc(=O)[nH]c(=S)[nH]1	2	4.5µM*	-30%	17%	13µM*	-2%
CCCCN(Cc1cc2cc(C)ccc2[nH]c1=O)C(=O)c1ccccn1	-2	3%	-1%	38%	-6%	5%
CCNC(=O)N1CCN(CCCC(c2ccc(F)cc2)c2ccc(F)cc2)CC1	-4	-15%[59 µM]	4%	-5%	-22%	-4%
COc1ccc(NC(=S)N(CCc2c(C)[nH]c3ccccc23)Cc2cccnc2)cc1	-1	71µM*	35µM*	-16%	u	0%
COc1ccc(Cn2c(O)cc(=O)[nH]c2=O)cc1	-29	10µM*	-6%	46%	-25%	-6%
CCOc1ccc(CC(=O)NCC(c2cccs2)S(=O)(=O)c2ccc(F)c(C)c2)cc1 (stereo not given)	x	3%[12.7 µM]	-1%	37%	-13%	x
Cc1oc2c(c1C(=O)NCc1cccnc1)C(=O)c1ccccc1C2=O	-1	x	-5%	29%	-17%	1%
SMILES	PI5P4K alpha inh	G9a block	BAZ2B block	HP1b chromo inh	JMJD2A Tudor inh	L3MBTL1 inh
Cc1cnc(=O)[nH]c1SCC(=O)c1ccc(F)cc1	-7	7.1µM*	u	-32%	-23%	x
CCOc1ccc(NC(=O)c2ccc3c(c2)N(Cc2ccc(F)cc2)C(=O)CS3=O)cc1 (stereo not given)	-5	-18%[59 µM]	-24%	45%	-13%	-2%
CC(=O)N(C1CC(C)C(C#N)(C#N)C1(C#N)C#N)N(C)C (stereo not given)	-29	13µM*	-10%	20%	-18%	1%
Cc1ccc(C2=NN=C(NC(=O)CSc3nc(C)cc(C)n3)SC2)cc1	x	28µM*	-36%	x	x	-12%
CN(C)c1ccc(N=Cc2nc(-c3ccccc3)oc2OC(=O)c2cccc(Cl)c2)cc1	-7	8.9µM*	-11%	-1%	-25%	-14%
C/C(=N\Nc1ccc(C)c(Cl)c1)c1cccnc1	-2	11µM*	-38%	45%	-17%	x
O=C(Nc1ccc(C(=O)O)cc1)/C(=C\c1ccc2c(c1)OCO2)NC(=O)c1ccc(Br)o1	6	2%	-4%	-13%	45µM*	x
Cc1cccc(CNc2ncnc3ccc(-c4ccc5c(ccn5C)c4)cc23)c1	x	7%[12.7 µM]	u	x	x	-12%
O=C(NCc1cccnc1)c1ccc(Cn2c(=S)[nH]c3ccc(Br)cc3c2=O)cc1	4	-9%	u	49%	-7%	1%
CCCn1c2ccccc2c2cnn(CC(=O)NCCc3ccc(C)cc3)c(=O)c21	x	12%[59 µM]	6%	11%	-18%	x
Cc1ccc(S(=O)(=O)Nc2ccncc2)c(C)c1	0	-92%	-3%	3%	89µM*	x
Cc1ccccc1-c1cc(C(=O)Nc2sc(C(=O)OC(C)C)c(C)c2C#N)c2ccccc2n1	-24	45µM*	-1%	u	56µM*	-6%
O=S(=O)(NN1CCOCC1)c1ccc(Br)s1	-5	x	-16%	38%	-8%	x
CCOc1c(Br)cc(Br)cc1/C=C1\SC(N)=NC1=O	-7	x	u	10%	25µM*	-6%
O=[N+]([O-])c1ccc(Cl)c(/C=N/N2CCN(Cc3ccccc3Cl)CC2)c1	2	45µM*	25µM*	u	u	-8%
CN(C)C(=O)c1ccc(-c2ccc3ncnc(N4CCC(C(=O)O)CC4)c3c2)cc1	x	-2%[0.501 µM]	x	x	x	x
CCNc1nc(NCC)n2c(SCC(=O)Nc3ccc(NC(C)=O)cc3)nnc2n1	-1	50µM*	50µM*	0%	-25%	-40%
CN(C)c1ccc(C(=O)c2ccccc2)cc1	-7	1%[59 µM]	7%	35%	-7%	x
OCCNCCCCOc1cccc(Br)c1	-4	-19%[59 µM]	3%	47%	-5%	-3%
COc1ccccc1C(=O)Nc1ccc2c(c1)nc1n2CCN(Cc2ccccc2)C1	-11	16µM*	-14%	9%	-20%	3%
CCCCOC(=O)c1ccc(NC(=O)Cc2coc3ccc(C(C)C)cc23)cc1	x	2%[59 µM]	-14%	56%	7%	x
CN(C)c1ccc(/C=N/N2C(=S)SC(C)(C)C2N(O)C(=O)Nc2ccc([N+](=O)[O-])cc2)cc1 (stereo not given)	0	16%[12.7 µM]	u	u	56µM*	-13%
O=S(=O)(c1ccccc1)N1N=C(c2ccccc2)CC1c1ccccc1 (stereo not given)	-11	-19%	5%	19%	-11%	-1%
